In PubChem BioAssay (Tox21) one finds outcome, Potency and max activation data, which are given here for ten compounds.

SMILES strings stand for the structures. A number with no mark means an inactive call. Records with an inconclusive call do not appear. The source made the active and inactive calls. Unless noted, the call rests on the fitted dose curve; in most records, active means well fitted curve in the direction sought with a large enough effect in the repeat runs; inconclusive means weak or mixed curves; inactive means no such curve, though single readings can be large; an effect the other way counts as inactive or inconclusive.

Assay [1] deals with Thyrotropin-releasing hormone receptor (Homo sapiens) (UniProt P34981). The assay can be described thus: qHTS assay to identify small molecule agonists of the thyrotropin-releasing hormone receptor (TRHR) signaling pathway (AID 1346891; calls by dose curve; further: series mostly up to about 58 µM). The method, boiled down: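 Readout was intracellular calcium fluorescence in TRHR-Hek293 cells. Cells were incubated 18 h, dye-loaded 2 h at 37 °C, and treated with compound in agonist mode.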
(qHTS replaces the single test concentration by a dilution series.)

Assay [2] can be described thus: Human pregnane X receptor (PXR) small molecule agonists, qHTS cell viability counter screen (AID 1346977). Further: nearly all actives have a fitted effect of over 50% in size. The method, boiled down:
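In each well, the PXR reporter HepG2 line was checked for viability: CellTiter-Fluor reagent added 23hr post-dosing, fluorescence read after 1hr incubation at 37C.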

The nature of assay [3]: Caspase-3/7 induction in HepG2 cells by small molecules, qHTS assay (AID 1346978). Further: nearly all actives have a fitted effect of over 15% in size. The method, boiled down: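 Wild-type HepG2 cells, 2,000/well, settled 5 hr at 37 C and 5% CO2, then compound-treated for 17 hr; caspase-3/7 activity read by luminescent Caspase-Glo 3/7 after 30 min at room temperature.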
A short description of assay [4]: Caspase-3/7 induction in CHO-K1 cells by small molecules, qHTS cell viability counter screen (AID 1346979). Further: nearly all actives have a fitted effect of over 35% in size. The procedure, abridged: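 Following a 5hr settling period, CHO-K1 cells at 1,500 per well received DMSO-dissolved compounds. Cell viability was quantified 16hr later by CellTiter-Fluor fluorescence, measured after 1hr with reagent at 37C.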
Assay [5] in a line: Caspase-3/7 induction in CHO-K1 cells by small molecules, qHTS assay (AID 1346980). Further: nearly all actives have a fitted effect of over 15% in size. The procedure, abridged:
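Wild-type CHO-K1 cells exposed to compounds for 17hr at 37 C, 5% CO2. Caspase-3/7 activity then measured by Caspase-Glo 3/7 luminescence after 30min at room temperature.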

Assay [6] is described as follows: Caspase-3/7 induction in HepG2 cells by small molecules, qHTS cell viability counter screen (AID 1346981). Further: series mostly up to about 92 µM; nearly all actives have a fitted effect of over 30% in size. The method, boiled down:
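Steps: seed 2,000 HepG2 cells per well; incubate 5 hr at 37 C; pin-add compounds in DMSO; incubate 16 hr; add CellTiter-Fluor; after 1 hr at 37 C and 5% CO2, read fluorescence.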

Assay [7] has as its target Nuclear receptor subfamily 1 group I member 2 (Homo sapiens) (UniProt O75469). The assay can be described thus: Human pregnane X receptor (PXR) small molecule agonists, qHTS assay (AID 1346982). Further: nearly all actives have a fitted effect of over 35% in size. The procedure, abridged:
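Agonist mode qHTS: PXR-Luc HepG2 cells plated 5 hr before DMSO-dissolved compounds were pinned in, cultured 24 hr at 37 C, 5% CO2; ONE-Glo luminescence readout.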

Assay [8] has as its target Cytochrome P450 2D6 (Homo sapiens) (UniProt P10635). The assay can be described thus: Cytochrome P450 Family 2 Subfamily D Member 6 (CYP2D6) small molecule antagonists: luciferase reporter qHTS assay (AID 1671196). Further: nearly all actives have a fitted effect of over 50% in size. Further: potency means the concentration at half of the fitted maximal effect. The method, boiled down: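 P450-Glo format: CYP2D6 converts a proluciferin substrate to luciferin in an NADPH-driven reaction lasting 1 h at room temperature. Light output, proportional to CYP2D6 activity, reflects interference by test chemicals.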
(In general: A reporter such as luciferase makes a cellular process visible.)

The target of assay [9] is Cytochrome P450 2C9 (Homo sapiens) (UniProt P11712). The assay can be described thus: Cytochrome P450 Family 2 Subfamily C Member 9 (CYP2C9) small molecule antagonists: luciferase reporter qHTS assay (AID 1671198). Further: nearly all actives have a fitted effect of over 50% in size. Further: potency means the concentration at half of the fitted maximal effect. The method, boiled down: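 P450-Glo proluciferin substrate with CYP2C9 enzyme; 10 min RT preincubation, then NADPH regeneration 1 h at 37C; luciferin detection reagent 20 min RT, luminescence in relative luminescence units.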

The target of assay [10] is Cytochrome P450 1A2 (Homo sapiens) (UniProt P05177). The assay can be described thus: Cytochrome P450 Family 1 Subfamily A Member 2 (CYP1A2) small molecule antagonists: luciferase reporter qHTS assay (AID 1671199). Further: series mostly up to about 120 µM; nearly all actives have a fitted effect of over 50% in size. The procedure, abridged:
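Inhibition of CYP1A2 conversion of proluciferin to luciferin, detected by luminescence. Reaction run 1 h at room temperature with NADPH regeneration after brief compound preincubation.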

The target of assay [11] is Voltage-gated inwardly rectifying potassium channel KCNH2 (Homo sapiens) (UniProt Q12809). The assay can be described thus: Human Ether-a-go-go-Related Gene (hERG) channel small molecule antagonists: fluorescence cell-based qHTS assay (AID 1671200). The method, boiled down: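 In this thallium-flux screen, overnight-cultured U2OS cells bearing the channel are dye-loaded in darkness for an hour, rested 10 min at room temperature, and then monitored kinetically at 480/540 nm for two minutes post-stimulus.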

The target of assay [12] is Cytochrome P450 3A4 (Homo sapiens) (UniProt P08684). The assay can be described thus: Cytochrome P450 Family 3 Subfamily A Member 4 (CYP3A4) small molecule antagonists: luciferase reporter qHTS assay (AID 1671201). The method, boiled down:
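CYP3A4 activity was followed with a P450-Glo proluciferin substrate. Test compounds in DMSO were preincubated 10 min; NADPH regeneration then ran 1 h, and light output was read 20 min after detection reagent.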

For assay [13], the target named is Cytochrome P450 2C19 (Homo sapiens) (UniProt P33261). The assay can be described thus: Cytochrome P450 Family 2 Subfamily C Member 19 (CYP2C19) small molecule antagonists: luciferase reporter qHTS assay (AID 1671197). Further: nearly all actives have a fitted effect of over 65% in size. Further: potency means the concentration at half of the fitted maximal effect. The procedure, abridged: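 Compounds were tested on CYP2C19 activity via proluciferin conversion to luciferin. The 37C, 1 h reaction followed NADPH addition; detection reagent stopped it.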

Assay [14] addresses Nuclear receptor subfamily 1 group I member 2 (Rattus norvegicus) (UniProt Q9R1A7). The assay can be described thus: Rat pregnane X receptor (rPXR) activation by small molecules, qHTS assay (AID 1346983). Further: nearly all actives have a fitted effect of over 20% in size. The following applies: rPXR luciferase reporter cells, One-Glo luminescence, 24 h; stronger effect = higher value. The procedure, abridged: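 Cell-based rPXR activation assay: rPXR cells, 2,000 per well, rested 5hr at 37 C, then exposed to compounds in DMSO for 24 hr at 37 C. Luciferase activity read by One-Glo luminescence after 30 min at room temperature.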
On the % scale 0 is the no-effect control and ±100 the full control effect.

Sequence of Voltage-gated inwardly rectifying potassium channel KCNH2 (Homo sapiens) (Q12809 whole entry, looked up): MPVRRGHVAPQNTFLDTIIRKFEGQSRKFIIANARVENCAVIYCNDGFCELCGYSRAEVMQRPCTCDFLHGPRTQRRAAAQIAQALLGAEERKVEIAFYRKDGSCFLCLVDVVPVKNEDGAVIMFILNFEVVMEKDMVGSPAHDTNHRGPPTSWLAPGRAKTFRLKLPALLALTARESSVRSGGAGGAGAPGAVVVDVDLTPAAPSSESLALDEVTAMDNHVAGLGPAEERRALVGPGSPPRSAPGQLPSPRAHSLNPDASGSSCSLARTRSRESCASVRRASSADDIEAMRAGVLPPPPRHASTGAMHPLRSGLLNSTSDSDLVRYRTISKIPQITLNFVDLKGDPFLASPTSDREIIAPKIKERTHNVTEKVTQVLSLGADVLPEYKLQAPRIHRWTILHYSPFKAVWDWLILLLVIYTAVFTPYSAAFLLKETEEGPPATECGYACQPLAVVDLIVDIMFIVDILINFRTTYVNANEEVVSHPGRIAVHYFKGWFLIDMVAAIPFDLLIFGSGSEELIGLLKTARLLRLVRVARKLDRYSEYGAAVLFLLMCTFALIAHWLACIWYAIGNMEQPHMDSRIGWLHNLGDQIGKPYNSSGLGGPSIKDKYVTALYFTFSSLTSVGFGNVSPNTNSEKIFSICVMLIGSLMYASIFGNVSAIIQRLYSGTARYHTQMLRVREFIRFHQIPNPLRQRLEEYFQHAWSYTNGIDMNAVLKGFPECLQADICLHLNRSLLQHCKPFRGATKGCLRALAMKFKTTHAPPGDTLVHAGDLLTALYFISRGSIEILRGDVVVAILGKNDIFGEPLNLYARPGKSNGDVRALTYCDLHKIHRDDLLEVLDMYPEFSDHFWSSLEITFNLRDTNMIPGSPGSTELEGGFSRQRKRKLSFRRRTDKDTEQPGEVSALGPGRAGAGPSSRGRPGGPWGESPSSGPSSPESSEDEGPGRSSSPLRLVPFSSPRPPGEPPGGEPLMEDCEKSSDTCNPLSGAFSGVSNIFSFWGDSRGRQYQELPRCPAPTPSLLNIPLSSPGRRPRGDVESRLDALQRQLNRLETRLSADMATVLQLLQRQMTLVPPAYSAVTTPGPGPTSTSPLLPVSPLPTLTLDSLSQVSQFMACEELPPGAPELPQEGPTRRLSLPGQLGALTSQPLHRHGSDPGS
Sequence of Cytochrome P450 2C19 (Homo sapiens) (P33261 whole entry, looked up): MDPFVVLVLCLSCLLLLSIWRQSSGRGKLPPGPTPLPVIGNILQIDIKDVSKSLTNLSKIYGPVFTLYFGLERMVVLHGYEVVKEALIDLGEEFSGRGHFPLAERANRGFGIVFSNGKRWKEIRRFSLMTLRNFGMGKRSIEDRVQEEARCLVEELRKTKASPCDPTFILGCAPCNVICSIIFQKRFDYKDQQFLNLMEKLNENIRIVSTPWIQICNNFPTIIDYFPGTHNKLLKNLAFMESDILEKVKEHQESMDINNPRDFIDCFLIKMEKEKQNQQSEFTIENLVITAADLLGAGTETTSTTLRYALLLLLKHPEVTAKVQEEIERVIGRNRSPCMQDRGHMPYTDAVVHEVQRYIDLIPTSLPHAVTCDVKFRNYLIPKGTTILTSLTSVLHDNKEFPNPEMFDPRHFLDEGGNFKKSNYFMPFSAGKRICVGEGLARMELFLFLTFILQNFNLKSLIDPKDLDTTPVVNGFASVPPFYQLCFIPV
Sequence of Cytochrome P450 2C9 (Homo sapiens) (P11712 whole entry, looked up): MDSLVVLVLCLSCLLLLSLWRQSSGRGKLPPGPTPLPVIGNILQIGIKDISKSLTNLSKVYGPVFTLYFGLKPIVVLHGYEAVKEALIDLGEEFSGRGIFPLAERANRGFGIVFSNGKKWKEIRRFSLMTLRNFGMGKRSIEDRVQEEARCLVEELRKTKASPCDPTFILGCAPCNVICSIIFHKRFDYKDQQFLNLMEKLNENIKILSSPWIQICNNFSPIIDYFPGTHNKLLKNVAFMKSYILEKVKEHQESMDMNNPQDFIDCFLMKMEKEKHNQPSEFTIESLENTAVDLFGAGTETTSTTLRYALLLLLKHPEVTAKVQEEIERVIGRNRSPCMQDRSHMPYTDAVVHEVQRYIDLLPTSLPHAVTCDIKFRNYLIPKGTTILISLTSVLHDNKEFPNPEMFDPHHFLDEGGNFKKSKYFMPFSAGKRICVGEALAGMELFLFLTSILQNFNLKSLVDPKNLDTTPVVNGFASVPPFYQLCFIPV
Sequence of Cytochrome P450 1A2 (Homo sapiens) (P05177 whole entry, looked up): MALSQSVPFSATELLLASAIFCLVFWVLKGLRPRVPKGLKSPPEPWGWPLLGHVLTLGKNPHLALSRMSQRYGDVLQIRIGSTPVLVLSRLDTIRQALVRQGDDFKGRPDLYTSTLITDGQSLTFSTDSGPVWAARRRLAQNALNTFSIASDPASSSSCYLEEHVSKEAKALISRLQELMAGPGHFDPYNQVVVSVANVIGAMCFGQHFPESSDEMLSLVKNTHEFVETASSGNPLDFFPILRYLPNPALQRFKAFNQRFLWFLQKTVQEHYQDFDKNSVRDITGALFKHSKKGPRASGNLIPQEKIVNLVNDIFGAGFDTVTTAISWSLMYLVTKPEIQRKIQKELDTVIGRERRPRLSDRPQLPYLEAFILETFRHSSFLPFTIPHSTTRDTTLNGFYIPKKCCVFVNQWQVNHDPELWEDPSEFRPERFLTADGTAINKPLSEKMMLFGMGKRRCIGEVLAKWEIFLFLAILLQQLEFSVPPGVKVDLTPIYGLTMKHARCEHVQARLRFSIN
Sequence of Thyrotropin-releasing hormone receptor (Homo sapiens) (P34981 whole entry, looked up): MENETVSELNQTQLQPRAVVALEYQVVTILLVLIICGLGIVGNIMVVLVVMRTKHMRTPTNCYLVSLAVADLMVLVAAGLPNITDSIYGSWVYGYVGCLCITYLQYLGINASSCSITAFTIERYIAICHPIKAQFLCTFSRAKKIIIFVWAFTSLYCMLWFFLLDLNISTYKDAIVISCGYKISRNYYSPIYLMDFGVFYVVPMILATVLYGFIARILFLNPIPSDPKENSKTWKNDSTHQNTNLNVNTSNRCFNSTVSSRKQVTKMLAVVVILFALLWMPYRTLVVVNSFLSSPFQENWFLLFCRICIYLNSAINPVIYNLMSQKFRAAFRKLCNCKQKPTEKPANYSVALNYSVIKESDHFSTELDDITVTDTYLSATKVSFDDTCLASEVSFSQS
Sequence of Cytochrome P450 2D6 (Homo sapiens) (P10635 whole entry, looked up): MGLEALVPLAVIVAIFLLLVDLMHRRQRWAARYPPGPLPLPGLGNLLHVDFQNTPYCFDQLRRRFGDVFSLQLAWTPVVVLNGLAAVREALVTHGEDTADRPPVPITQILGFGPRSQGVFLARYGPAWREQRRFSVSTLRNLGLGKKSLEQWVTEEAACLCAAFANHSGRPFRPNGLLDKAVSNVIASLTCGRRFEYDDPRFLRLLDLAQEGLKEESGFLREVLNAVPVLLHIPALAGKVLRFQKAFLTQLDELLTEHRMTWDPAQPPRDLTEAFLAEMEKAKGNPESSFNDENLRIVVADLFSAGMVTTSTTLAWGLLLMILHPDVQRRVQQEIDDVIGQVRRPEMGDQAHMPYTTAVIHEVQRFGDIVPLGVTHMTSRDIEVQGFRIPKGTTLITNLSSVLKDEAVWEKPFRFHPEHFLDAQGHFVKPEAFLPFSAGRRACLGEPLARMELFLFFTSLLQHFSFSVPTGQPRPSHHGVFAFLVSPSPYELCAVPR
Sequence of Cytochrome P450 3A4 (Homo sapiens) (P08684 whole entry, looked up): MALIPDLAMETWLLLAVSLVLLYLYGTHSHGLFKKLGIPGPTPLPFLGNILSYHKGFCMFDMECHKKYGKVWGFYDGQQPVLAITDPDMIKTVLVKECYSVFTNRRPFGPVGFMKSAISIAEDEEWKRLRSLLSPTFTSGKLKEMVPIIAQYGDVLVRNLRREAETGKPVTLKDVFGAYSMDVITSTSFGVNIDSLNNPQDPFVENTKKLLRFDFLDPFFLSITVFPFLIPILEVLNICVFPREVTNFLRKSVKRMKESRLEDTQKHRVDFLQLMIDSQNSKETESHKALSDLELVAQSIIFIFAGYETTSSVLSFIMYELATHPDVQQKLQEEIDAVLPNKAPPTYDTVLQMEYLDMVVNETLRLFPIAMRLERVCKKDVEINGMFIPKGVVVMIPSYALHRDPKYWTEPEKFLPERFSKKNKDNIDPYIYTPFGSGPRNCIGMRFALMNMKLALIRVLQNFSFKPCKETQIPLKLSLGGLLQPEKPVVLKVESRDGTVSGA
Sequence of Nuclear receptor subfamily 1 group I member 2 (Homo sapiens) (O75469 whole entry, looked up): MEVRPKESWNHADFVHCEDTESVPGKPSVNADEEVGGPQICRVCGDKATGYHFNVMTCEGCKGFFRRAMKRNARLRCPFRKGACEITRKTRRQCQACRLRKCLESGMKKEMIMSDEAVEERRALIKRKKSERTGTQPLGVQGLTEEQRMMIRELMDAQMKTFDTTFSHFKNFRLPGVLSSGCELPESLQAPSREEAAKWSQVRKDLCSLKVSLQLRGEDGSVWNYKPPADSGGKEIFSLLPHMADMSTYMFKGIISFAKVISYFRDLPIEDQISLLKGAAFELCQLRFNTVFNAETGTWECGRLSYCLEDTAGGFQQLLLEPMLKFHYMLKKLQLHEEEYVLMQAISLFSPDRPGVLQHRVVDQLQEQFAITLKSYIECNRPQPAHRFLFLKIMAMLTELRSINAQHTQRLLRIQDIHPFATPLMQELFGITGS
Sequence of Nuclear receptor subfamily 1 group I member 2 (Rattus norvegicus) (Q9R1A7 whole entry, looked up): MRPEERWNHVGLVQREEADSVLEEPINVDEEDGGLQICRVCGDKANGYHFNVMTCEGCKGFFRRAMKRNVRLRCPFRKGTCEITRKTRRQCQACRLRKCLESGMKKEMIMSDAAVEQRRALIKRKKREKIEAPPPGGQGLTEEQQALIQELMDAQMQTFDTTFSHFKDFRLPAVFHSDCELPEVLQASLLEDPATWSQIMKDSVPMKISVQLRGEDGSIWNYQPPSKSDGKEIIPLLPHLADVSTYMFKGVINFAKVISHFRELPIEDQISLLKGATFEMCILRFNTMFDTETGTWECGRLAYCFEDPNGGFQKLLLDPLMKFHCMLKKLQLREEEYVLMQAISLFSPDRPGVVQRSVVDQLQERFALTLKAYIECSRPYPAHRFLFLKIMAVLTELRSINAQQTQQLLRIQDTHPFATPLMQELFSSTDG

Consider `CC(=O)Nc1ccc(S(=O)(=O)Cl)cc1`, for which the compound was called inactive in assay [1] and in [5]. Also, the Potency result in [2], in assay [3], in [4], in [6], in assay [7] and in assay [8] was “inactive” each time. For the same compound, the Potency entry in [9], in assay [10], in [11] and in [12] was “inactive” in each case.
Turning to `CN1C(C)(C)CCCC1(C)C`, the outcome in [1] and in assay [5] was inactive. Besides, the Potency result in [2], in [3], in [4], in assay [6], in assay [7] and in assay [13] was “inactive” each time. Besides, the Potency result in assay [10], in assay [11] and in [12] was “inactive” each time. The Potency in assay [8] was 2.45 µM (active).
`O=C1CCCC(=O)O1`: the call in assay [1] and in assay [5] was inactive. Also, the Potency entry in assay [2], in [3], in assay [4], in [6], in assay [7] and in assay [13] was “inactive” each time. The Potency result in assay [10], in assay [11] and in [12] was “inactive” throughout.
For `CC(C)(C)c1n[nH]c(=S)n(N)c1=O`, the compound was classed as inactive in assay [1] and in [5]. Further, the Potency entry in assay [2], in assay [3], in assay [4], in [6], in [7] and in assay [8] was “inactive” throughout. The Potency entry in [11] and in [12] was “inactive” throughout.
On to `CC(C)OC(=O)CCCCC(=O)OC(C)C`, for which the result in assay [1] and in assay [5] was inactive. The Potency entry in assay [2], in assay [3], in assay [4], in assay [6], in assay [7] and in assay [13] was “inactive” throughout. Also, the Potency entry in assay [10], in [11] and in [12] was “inactive” throughout.
Turning to `Cc1cccc2nccnc12`, the result in [1] and in [5] was inactive. The Potency entry in assay [2], in assay [3], in [4], in [6], in assay [7] and in assay [13] was “inactive” each time. The Potency result in [10] and in assay [11] was “inactive” throughout.
For `COCCc1ccc(OCC2CO2)cc1` (stereo not given), the result in assay [1] and in assay [5] was inactive. The Potency entry in assay [2], in [3], in [4], in assay [6], in assay [7] and in assay [8] was “inactive” in each case. For the same compound, the Potency result in [13], in assay [10], in assay [11] and in assay [12] was “inactive” throughout.
Regarding `Nc1cccc(O)c1`, the result in assay [1] and in assay [5] was inactive. For the same compound, the Potency entry in assay [2], in assay [3], in [4], in assay [6], in assay [7] and in [11] was “inactive” in each case. Moreover, the Potency in assay [13] was 73.1 µM (active); in [9], 25.9 µM (active).
Consider `CC(C)=O`, for which the compound was called inactive in assay [1] and in [5]. Besides, the Potency entry in assay [2], in assay [3], in [4], in [6], in assay [13] and in assay [10] was “inactive” throughout. In assay [11], the Potency result was “inactive”. Also, the max activation in assay [14] was -0.452%.
For `COC(=O)CCc1ccc(OCC(O)CNC(C)C)cc1` (stereo not given), the result in [1] and in assay [5] was inactive. Further, the Potency entry in assay [2], in [3], in assay [4], in assay [6], in [7] and in assay [13] was “inactive” in each case. The Potency result in assay [9], in [10], in [11] and in assay [12] was “inactive” each time.
